From PubChem BioAssay
IL1B secr inh: blocks inflammasome-driven IL-1 beta release; activity change, % at 57.5 µM; THP-1 LPS/ATP IL-1B secretion, AlphaLISA, 16 h; hits give low values; 360,000 tested, 4.7% active; in the data active = activity change below about -50%; inconclusive = mostly about -30% to -49%
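Secreted IL-1B measured by AlphaLISA bead assay after 16 h compound exposure of THP-1 cells; compounds (final up to 57.5 uM) added 1 h before LPS (250 ng/mL) and ATP (1.25 mM) stimulation; lower signal means less secretion.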
HT1080 IDH1KD tx: HT-1080 IDH1 knockdown cell toxicity (counter line) | HT-1080 IDH1 knockdown viability, ATP luminescence, 48 h | Potency, µM (highest dose often 46.1 µM), for the others: at the top dose activity, negative = toxicity, actives largely listed as cytotoxic | 360,000 tested, 2% active;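 also: potency is read from the fitted curve at half-maximal effect; 0% = DMSO wells and -100% = cell-free medium wells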
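After a 2 h attachment period, IDH1KD HT-1080 cells took pin-transferred compound for 48 h at 37 °C; ATP-based luminescence after 10 min room-temperature reagent incubation reported viability.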
DT40 TDP1 no CPT: qHTS for Inhibitors of human tyrosyl-DNA phosphodiesterase 1 (TDP1): qHTS in cells in absence of CPT; DT40 Tdp1-/- hTDP1 cells, no CPT, ATP luminescence, 48 h; Potency, µM (titrated, usually from 46.2 µM), for inactives: at the top dose activity change, negative = growth inhibition, actives largely listed as inhibitors; 420,000 tested, 15% active; also: potency is read from the fitted curve at half-maximal effect; nearly all actives have a fitted effect of over 55% in size
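Growth kinetics read by CellTiter-Glo luminescence after ≥48 hr at 37 °C. Cells: DT40 Tdp1-/- stably carrying human TDP1, 400 per well, compound exposure in the absence of CPT (DMSO vehicle).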
DT40 TDP1 CPT: DT40-hTDP1 cell growth loss with CPT. chicken DT40 Tdp1-/-;hTDP1 cells + 20 nM CPT, ATP luminescence, 48 h. Potency, µM (doses to about 46.2 µM), for the others: at the top dose activity change, negative = growth inhibition, actives largely listed as inhibitors. 420,000 tested, 12% active. AID 686979; also: potency is read from the fitted curve at half-maximal effect; nearly all actives have a fitted effect of over 55% in size
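Chicken DT40 Tdp1-/- cells complemented with human TDP1, 400 cells/well, exposed to compounds plus 20 nM camptothecin for at least 48 h at 37 C; viability read as ATP content by CellTiter-Glo luminescence.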
ELG1 DNA repair: blocks ELG1-dependent DNA repair in HEK293T cells | 330,000 tested, 2.3% active | Potency, µM (titrated, usually from 46.1 µM), for the others: at the highest dose activity change, negative = inhibition, usual class: inhibitors | AID 504467 | HEK293T ELG1-luciferase reporter, luminescence, 16 h; DNA damage induced by 5-fluorouridine; also: potency is read from the fitted curve at half-maximal effect; nearly all actives have a fitted effect of over 55% in size
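Reporter activity after DNA damage by 5-fluorouridine is monitored. Compound-treated cells incubate 16 hr at 37 °C, then ONE-Glo is added for 30 min before luminescence reading.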
HT1080NT lethal: kills 2HG-producing HT-1080-NT fibrosarcoma cells; 360,000 tested, 1.6% active; HT-1080-NT fibrosarcoma viability, CellTiter-Glo ATP luminescence, 48 h; AID 686970; Potency, µM (titrated, usually from 46.1 µM), inactives show at the highest dose activity, negative = less viability, usual class: cytotoxic;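 also: NT is the 2HG producing partner of a matched IDH1 knockdown line; potency is read from the fitted curve at half-maximal effect; 0% = DMSO-treated cells and -100% = media-only wells without cells; nearly all actives have a fitted effect of over 55% in size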
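750 cells/well, RPMI + 5% FBS; 2 h settle, compound pin-transfer, 48 h at 37 degrees C. CellTiter-Glo 10 min RT, luminescence. Normalized to DMSO and media-only wells.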
* = called active by the depositor; i = inactive; ? = inconclusive; nt = no result shown; [ ] = another dose, or the depositor's remark. Rows were chosen to be rich in hits. Some 19% of all compounds tested hit in one or more screens of this group. Unless noted, calls follow the shape of the dose curve; as a rule, active = well fitted curve in the direction sought with a large enough effect; inconclusive = small, poorly fitted or top-dose-only effect, or another doubt; inactive = no such curve, though single readings can be large; an effect the other way counts as inactive or inconclusive. Unless noted, % is scaled to controls: 0 for no effect and ±100 for the full control effect.

SMILES | IL1B secr inh | HT1080 IDH1KD tx | DT40 TDP1 no CPT | DT40 TDP1 CPT | ELG1 DNA repair | HT1080NT lethal
C=CCOc1ccc(/C=C/C(=O)OCC(=O)N2CCN(S(=O)(=O)c3ccc(C)cc3C)CC2)cc1 | 15 | 14% | 7.3µM* | ? | nt | 2%
CCN1/C(=C\C=C(C(C)=O)C(C)=O)Sc2ccccc21 | -7 | -11% | ? | ? | ? | 2%
CN(Cc1ccc(C(C)(C)C)cc1)C(=O)c1ccc2c(=O)n3c(nc2c1)CCC3 | 8 | 2% | 21µM* | 21µM* | -24% | 7%
Cc1ccc(C(=O)N2CCN(c3cccc(C)c3C)CC2)o1 | 11 | ? | ? | 16µM* | -12% | ?
N#Cc1ccccc1NC(=O)CSc1cn[nH]n1 | 6 | 15% | -5% | -7% | -5% | 23%
CC1C(c2ccc3c(c2)OCO3)c2cc3c(cc2OC1N1CCOCC1)OCO3 (stereo not drawn) | -8 | -13% | ? | -4% | nt | 0%
O=C(Nc1cccc(-c2cnc3ccccc3n2)c1)C1CC(=O)N(c2ccccc2)C1 (stereo not drawn) | i | 0% | 23µM* | 21µM* | ? | -2%
Cc1ccc(C)c2nc3sc(C(=O)N4CCOCC4)c(N)c3cc12 | 53 | 3.3µM* | ? | ? | ? | 4.1µM*
COC(=O)c1cc2sc(Cl)cc2n1Cc1nc(-c2ccccc2C)oc1C | nt | nt | 9% | 7% | nt | nt
O=S(=O)(c1ccc(Cl)s1)N1CCN(C/C=C/c2ccccc2)CC1 | -11 | -19% | ? | 16µM* | -17% | -9%
Cc1nc(NC(=O)c2ccc(OCC(C)C)cc2)sc1Cc1ccc2c(c1)OCO2 | -12 | ? | 16µM* | ? | -6% | -15%
Cc1cc(N2CCN(C(=O)c3ccco3)CC2)c2ccccc2n1 | -2 | -3% | -14% | -15% | -9% | 3%
COC(=O)[C@@H]1C[C@@H](NC(=O)c2cccc3c(C)c(C)[nH]c23)CN1Cc1cccc2ccccc12 | nt | nt | -24% | 5%[9.04 µM] | nt | nt
Cn1ncc(C(=O)N2CCN(c3ccccc3F)CC2)c1C1CCN(C(=O)OC(C)(C)C)CC1 | nt | nt | -54% | ? | nt | nt
COc1ccc(/C=N\NC(=O)c2c(C)nc3ccc(Br)cn23)cc1 | 75 | 0.58µM* | 0.73µM* | 0.58µM* | -3% | ?
CC1CCN(S(=O)(=O)c2ccc3c(c2)c(=O)c(C(=O)NCc2ccc(Cl)cc2)cn3C)CC1 | nt | nt | 4.6µM* | -27% | nt | nt
COc1cc2c(cc1OC)CN(C(C)C(=O)N1CCc3ccccc31)CC2 (stereo not drawn) | 37 | ? | 18µM* | ? | ? | ?
COc1cccc2sc(N(Cc3cccnc3)C(=O)C3COc4ccccc4O3)nc12 (stereo not drawn) | nt | nt | -23% | -17% | nt | nt
N=c1ccn(Cc2ccccc2Cl)cc1 | -6 | -16% | 4.6µM* | 5.2µM* | -16% | 0%
Cc1ccc(NC(=O)CSc2nc(N)c3c4c(sc3n2)CSC(C)(C)C4)cc1 | -30 | ? | 16µM* | 23µM* | ? | ?
Cc1cc2c(cc1NS(=O)(=O)c1ccc(F)cc1)n(C)c(=O)c(=O)n2C | nt | nt | -4% | 5% | nt | nt
O=C(Nc1cccn2nc(COCCO)nc12)C(c1ccccc1)c1ccccc1 | 14 | 29% | -13% | -7% | nt | 2%
CCCCNC(=O)c1nc(C2CCN(S(=O)(=O)c3ccc(F)c(F)c3)CC2)oc1-c1ccccc1 | 6 | 7% | 6.5µM* | 10µM* | nt | 27%
COc1ccc(S(=O)(=O)N2CCCCCC2)cc1C(=O)N(C)CC(=O)Nc1cc(C)ccc1C | -14 | -10% | -20% | ? | ? | -1%
O=C(CSc1ccc(Cl)cc1)Nc1ccccc1N1CCN(C(=O)c2ccccc2)CC1 | -4 | -22% | 18µM* | 16µM* | ? | ?
SMILES | IL1B secr inh | HT1080 IDH1KD tx | DT40 TDP1 no CPT | DT40 TDP1 CPT | ELG1 DNA repair | HT1080NT lethal
Cc1ccc(-c2csc3ncnc(-n4nnc5ccccc54)c23)cc1C | 0 | 3% | ? | 21µM* | ? | -3%
Cc1c(Br)cccc1NC(=O)C1(C)CCN1C(C)C (stereo not drawn) | -12 | 2% | ? | ? | nt | -2%
COc1ccc2c(n1)Sc1nc3ccccc3nc1N2 | 16 | 13% | ? | ? | ? | 24%
O=C(CSc1nc2ccccc2s1)Nc1ccc(N2CCOCC2)c(Cl)c1 | -4 | -4% | 21µM* | 16µM* | -8% | 3%
COC(=O)CCCn1c(C)cc(C(=O)CCl)c1C | -93* | ? | 10µM* | 6.5µM* | 13% | 21µM*
O=C(CCN1C(=O)[C@@H]2Cc3ccccc3CN2C1=O)NCc1ccc(Cl)cc1 | -14 | 5% | ? | ? | 1% | 0%
CC(C)Nc1nc(-c2ccccc2CO)c2sccc2n1 | -17 | 0% | -16% | ? | nt | 0%
CC(C)n1nnnc1SCC(=O)c1ccc2c(c1)OCCO2 | -8 | 25% | ? | ? | ? | 27%
